One sequence from paper PMC7862700, “An all-to-all approach to the identification of sequence-specific readers for epigenetic DNA modifications on cytosine” can be followed below.

Common to all, as to assay: DAPPL (digital affinity profiling via proximity ligation, sequencing); 10 mM Tris-HCl pH 7.5, 50 mM NaCl, 1 mM DTT, 4% glycerol, room temperature, 30 min; GST-TFs on glutathione beads, 16-mer random dsDNA library, 0.1% formaldehyde crosslink after washing; high values mean tight binding
One assay has as its target T1, FLI1 (Homo sapiens, UniProt Q01543 1-452).
T1 sequence: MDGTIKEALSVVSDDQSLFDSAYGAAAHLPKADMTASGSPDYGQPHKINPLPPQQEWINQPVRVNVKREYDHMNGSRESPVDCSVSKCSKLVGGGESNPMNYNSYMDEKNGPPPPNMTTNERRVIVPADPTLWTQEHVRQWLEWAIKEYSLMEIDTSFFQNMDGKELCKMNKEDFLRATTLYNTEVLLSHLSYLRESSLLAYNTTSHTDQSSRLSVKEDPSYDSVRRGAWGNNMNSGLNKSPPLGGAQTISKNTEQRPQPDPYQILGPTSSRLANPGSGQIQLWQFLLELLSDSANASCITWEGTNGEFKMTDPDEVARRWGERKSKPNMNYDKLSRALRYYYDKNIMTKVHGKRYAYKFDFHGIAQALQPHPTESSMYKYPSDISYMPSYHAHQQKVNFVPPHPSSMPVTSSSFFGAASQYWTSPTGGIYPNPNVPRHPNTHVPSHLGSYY
The note with it: protein: recombinant; tags: N-terminal GST; dsDNA, one strand shown. In outline: (§1)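 Binding signal is given per hexamer as its read frequency for a factor divided by its frequency in the tag-only sample. GST-fused human transcription factors were expressed in yeast, captured on glutathione beads, barcoded with DNA and pooled with that sample, then incubated with 200 nmole of a 16-mer random double-stranded DNA library in Tris/NaCl/DTT/glycerol buffer for 30 min at room temperature. The pools were then washed, crosslinked, proximity-ligated, amplified by PCR and sequenced on an Illumina NextSeq500.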

For the next assay, the target named is T2, ELK1 (Homo sapiens, UniProt P19419 1-428).
T2 sequence: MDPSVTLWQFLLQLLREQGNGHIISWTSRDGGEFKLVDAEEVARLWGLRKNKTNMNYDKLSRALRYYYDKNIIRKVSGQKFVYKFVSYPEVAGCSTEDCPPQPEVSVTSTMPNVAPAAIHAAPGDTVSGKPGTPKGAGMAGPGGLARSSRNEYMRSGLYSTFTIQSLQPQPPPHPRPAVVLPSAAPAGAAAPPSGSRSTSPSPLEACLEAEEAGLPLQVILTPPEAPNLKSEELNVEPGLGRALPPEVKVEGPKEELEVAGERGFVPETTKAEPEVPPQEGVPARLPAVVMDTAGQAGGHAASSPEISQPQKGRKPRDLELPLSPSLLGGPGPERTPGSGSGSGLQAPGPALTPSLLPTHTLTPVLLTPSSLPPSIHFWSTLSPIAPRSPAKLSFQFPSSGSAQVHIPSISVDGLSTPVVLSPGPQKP
The note with it: protein: recombinant; tags: N-terminal GST; dsDNA, one strand shown. A digest of the protocol: as §1

The next assay concerns the target T3, GABPA (Homo sapiens, UniProt Q06546 1-454).
T3 sequence: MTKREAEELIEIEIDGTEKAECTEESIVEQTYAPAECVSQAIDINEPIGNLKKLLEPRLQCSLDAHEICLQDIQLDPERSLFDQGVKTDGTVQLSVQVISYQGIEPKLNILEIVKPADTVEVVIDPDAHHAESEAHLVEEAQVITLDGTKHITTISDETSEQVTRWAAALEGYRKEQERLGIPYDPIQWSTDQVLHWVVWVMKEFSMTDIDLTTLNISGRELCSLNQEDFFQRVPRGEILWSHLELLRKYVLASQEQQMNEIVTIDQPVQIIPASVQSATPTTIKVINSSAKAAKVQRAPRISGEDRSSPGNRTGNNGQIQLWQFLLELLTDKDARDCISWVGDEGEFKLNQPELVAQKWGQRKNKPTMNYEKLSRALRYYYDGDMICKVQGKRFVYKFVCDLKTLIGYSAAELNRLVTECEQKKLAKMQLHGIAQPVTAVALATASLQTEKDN
The note with it: protein: recombinant; tags: N-terminal GST; dsDNA, one strand shown. A digest of the protocol: as §1

The next assay addresses T4, ERG (Homo sapiens, UniProt P11308 1-479).
T4 sequence: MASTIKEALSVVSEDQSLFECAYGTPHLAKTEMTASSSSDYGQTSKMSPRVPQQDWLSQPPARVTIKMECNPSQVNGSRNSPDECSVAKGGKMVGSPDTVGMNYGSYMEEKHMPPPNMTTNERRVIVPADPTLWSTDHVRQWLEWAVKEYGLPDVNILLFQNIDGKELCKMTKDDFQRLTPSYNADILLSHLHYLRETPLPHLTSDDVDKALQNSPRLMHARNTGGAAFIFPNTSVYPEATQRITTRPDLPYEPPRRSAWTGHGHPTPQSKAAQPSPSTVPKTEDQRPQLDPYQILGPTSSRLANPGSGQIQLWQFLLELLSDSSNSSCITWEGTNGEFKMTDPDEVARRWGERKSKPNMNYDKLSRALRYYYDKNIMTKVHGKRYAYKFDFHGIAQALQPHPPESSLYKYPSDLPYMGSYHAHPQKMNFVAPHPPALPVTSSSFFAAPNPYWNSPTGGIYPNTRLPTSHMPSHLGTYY
The note with it: protein: recombinant; tags: N-terminal GST; dsDNA, one strand shown. In outline:
as §1

The next assay has as its target ELF1 (Homo sapiens, UniProt P32519 1-619). The note with it: protein: recombinant; tags: N-terminal GST; dsDNA, one strand shown. A digest of the protocol: as §1
A further assay has as its target T5, EHF (Homo sapiens, UniProt Q9NZC4 1-300).
T5 sequence: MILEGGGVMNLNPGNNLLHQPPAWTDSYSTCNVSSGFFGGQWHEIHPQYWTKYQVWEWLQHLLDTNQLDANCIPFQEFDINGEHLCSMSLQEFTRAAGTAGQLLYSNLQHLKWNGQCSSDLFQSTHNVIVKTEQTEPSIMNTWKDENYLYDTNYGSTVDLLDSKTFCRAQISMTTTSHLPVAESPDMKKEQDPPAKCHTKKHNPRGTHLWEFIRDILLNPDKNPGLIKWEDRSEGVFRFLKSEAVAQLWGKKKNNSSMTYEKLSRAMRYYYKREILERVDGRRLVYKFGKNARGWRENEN
The note with it: protein: recombinant; tags: N-terminal GST; dsDNA, one strand shown. A digest of the protocol:
as §1

The target of a further assay is SPI1 (Homo sapiens, UniProt P17947 1-270). The note with it: protein: recombinant; tags: N-terminal GST; dsDNA, one strand shown. A digest of the protocol: as §1
In another assay the target is SPIB (Homo sapiens, UniProt Q01892 1-262). The note with it: protein: recombinant; tags: N-terminal GST; dsDNA, one strand shown. In outline:
as §1

The next assay deals with T6, ELK3 (Homo sapiens, UniProt P41970 1-407).
T6 sequence: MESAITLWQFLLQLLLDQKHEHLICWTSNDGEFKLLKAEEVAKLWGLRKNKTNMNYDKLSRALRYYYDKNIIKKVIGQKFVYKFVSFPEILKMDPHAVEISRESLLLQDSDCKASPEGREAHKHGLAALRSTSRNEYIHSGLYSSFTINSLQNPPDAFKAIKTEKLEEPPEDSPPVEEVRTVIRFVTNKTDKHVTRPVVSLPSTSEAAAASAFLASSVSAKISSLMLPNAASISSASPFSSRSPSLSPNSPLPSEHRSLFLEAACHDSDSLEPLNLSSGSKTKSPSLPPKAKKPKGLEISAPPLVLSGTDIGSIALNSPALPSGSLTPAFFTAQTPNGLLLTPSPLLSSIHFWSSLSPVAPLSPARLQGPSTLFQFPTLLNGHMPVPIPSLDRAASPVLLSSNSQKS
The note with it: protein: recombinant; tags: N-terminal GST; dsDNA, one strand shown. A digest of the protocol:
as §1

A further assay addresses T7, FEV (Homo sapiens, UniProt Q99581 1-238).
T7 sequence: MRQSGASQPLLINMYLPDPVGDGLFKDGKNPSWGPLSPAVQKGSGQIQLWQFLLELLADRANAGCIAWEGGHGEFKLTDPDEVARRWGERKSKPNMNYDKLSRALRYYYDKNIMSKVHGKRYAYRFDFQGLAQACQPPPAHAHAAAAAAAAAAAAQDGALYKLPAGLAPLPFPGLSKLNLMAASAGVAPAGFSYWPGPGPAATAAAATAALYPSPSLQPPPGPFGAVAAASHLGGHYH
The note with it: protein: recombinant; tags: N-terminal GST; dsDNA, one strand shown. A digest of the protocol: as §1

The next assay concerns the target ETV5 (Homo sapiens, UniProt P41161 1-510). The note with it: protein: recombinant; tags: N-terminal GST; dsDNA, one strand shown. A digest of the protocol: as §1
In a further assay the target is HSF1 (Homo sapiens, UniProt Q00613 1-529). The note with it: protein: recombinant; tags: N-terminal GST; chain copies: 3; dsDNA, one strand shown. In outline: as §1
HSF1, sequence (Q00613 whole entry): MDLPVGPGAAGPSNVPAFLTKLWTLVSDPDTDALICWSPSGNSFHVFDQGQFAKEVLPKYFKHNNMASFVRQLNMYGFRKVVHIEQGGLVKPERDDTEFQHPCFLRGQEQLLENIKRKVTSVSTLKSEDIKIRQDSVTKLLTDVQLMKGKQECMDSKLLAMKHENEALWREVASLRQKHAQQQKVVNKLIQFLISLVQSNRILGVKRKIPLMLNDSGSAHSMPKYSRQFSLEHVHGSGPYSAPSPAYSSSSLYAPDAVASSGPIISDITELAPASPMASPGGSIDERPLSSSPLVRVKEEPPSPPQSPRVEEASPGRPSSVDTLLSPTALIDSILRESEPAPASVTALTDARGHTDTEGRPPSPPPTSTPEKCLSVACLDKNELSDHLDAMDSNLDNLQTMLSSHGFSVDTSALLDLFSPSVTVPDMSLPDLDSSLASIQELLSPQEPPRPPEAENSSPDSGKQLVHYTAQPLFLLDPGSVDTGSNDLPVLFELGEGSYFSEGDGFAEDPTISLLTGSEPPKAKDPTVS
A further assay deals with T8, SPIC (Homo sapiens, UniProt Q8N5J4 1-248).
T8 sequence: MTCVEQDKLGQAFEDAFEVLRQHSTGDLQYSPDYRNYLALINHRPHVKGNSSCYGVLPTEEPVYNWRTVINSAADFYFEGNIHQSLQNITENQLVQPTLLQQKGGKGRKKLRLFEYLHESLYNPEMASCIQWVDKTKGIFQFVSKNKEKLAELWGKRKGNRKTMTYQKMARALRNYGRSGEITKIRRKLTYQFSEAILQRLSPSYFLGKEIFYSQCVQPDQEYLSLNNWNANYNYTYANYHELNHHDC
The note with it: protein: recombinant; tags: N-terminal GST; dsDNA, one strand shown. A digest of the protocol: as §1

Another assay deals with ELF4 (Homo sapiens, UniProt Q99607 1-663). The note with it: protein: recombinant; tags: N-terminal GST; dsDNA, one strand shown. A digest of the protocol:
as §1

The next assay has as its target T9, ELK4 (Homo sapiens, UniProt P28324-2 1-405).
T9 sequence: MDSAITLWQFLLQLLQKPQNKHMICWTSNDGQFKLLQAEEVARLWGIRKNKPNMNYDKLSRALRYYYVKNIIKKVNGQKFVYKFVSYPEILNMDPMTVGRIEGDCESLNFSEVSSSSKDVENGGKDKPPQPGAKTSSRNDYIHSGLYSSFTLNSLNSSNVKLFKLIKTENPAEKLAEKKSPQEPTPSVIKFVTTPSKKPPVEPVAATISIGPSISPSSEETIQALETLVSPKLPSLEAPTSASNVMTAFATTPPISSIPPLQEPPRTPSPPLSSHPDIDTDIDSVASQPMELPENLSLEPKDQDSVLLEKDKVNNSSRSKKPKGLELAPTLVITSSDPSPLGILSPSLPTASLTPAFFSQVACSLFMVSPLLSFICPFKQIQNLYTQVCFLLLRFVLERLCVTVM
The note with it: protein: recombinant; tags: N-terminal GST; dsDNA, one strand shown. In outline:
as §1

The next assay addresses T10, ETV2 (Homo sapiens, UniProt O00321 1-342).
T10 sequence: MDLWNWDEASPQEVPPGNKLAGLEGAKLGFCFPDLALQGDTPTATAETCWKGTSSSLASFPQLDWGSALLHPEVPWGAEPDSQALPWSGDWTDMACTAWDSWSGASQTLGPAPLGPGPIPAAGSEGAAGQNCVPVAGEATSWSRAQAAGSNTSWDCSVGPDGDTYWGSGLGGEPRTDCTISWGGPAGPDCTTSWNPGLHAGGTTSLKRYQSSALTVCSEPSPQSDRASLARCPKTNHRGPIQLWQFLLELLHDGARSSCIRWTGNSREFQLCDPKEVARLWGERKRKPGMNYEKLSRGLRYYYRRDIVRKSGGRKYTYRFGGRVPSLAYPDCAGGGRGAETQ
The note with it: protein: recombinant; tags: N-terminal GST; dsDNA, one strand shown. In outline: as §1

The target in the next assay is T11, ELF3 (Homo sapiens, UniProt P78545 1-371).
T11 sequence: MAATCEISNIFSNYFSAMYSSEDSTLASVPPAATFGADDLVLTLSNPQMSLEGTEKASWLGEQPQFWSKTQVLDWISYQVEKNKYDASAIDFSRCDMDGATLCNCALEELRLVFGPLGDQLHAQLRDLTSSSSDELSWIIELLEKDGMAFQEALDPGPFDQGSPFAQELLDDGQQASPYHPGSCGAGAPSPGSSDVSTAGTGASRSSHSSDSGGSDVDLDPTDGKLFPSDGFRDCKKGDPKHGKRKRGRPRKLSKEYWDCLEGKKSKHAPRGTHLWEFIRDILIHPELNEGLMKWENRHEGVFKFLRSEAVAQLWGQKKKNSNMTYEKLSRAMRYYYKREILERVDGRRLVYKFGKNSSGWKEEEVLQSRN
The note with it: protein: recombinant; tags: N-terminal GST; dsDNA, one strand shown. In outline: as §1

Another assay concerns the target CRX (Homo sapiens, UniProt O43186 1-299). The note with it: protein: recombinant; tags: N-terminal GST; dsDNA, one strand shown. A digest of the protocol:
as §1

The target in another assay is ETV1 (Homo sapiens, UniProt P50549 1-477). The note with it: protein: recombinant; tags: N-terminal GST; dsDNA, one strand shown. In outline: as §1
ETV1, sequence (P50549 whole entry): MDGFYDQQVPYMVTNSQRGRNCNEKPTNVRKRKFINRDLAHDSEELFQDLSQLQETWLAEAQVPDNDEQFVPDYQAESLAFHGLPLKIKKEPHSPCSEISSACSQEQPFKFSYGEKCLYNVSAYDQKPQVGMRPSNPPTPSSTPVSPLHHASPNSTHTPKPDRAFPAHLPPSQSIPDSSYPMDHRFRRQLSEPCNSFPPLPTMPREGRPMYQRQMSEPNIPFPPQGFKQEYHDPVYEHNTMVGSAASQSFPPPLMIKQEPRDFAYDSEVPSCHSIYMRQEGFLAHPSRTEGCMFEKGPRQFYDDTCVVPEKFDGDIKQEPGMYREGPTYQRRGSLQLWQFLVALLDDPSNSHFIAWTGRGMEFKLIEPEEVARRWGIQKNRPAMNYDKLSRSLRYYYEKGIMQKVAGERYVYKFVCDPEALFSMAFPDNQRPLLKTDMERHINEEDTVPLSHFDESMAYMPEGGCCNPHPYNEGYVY

ELF1, sequence (P32519 whole entry): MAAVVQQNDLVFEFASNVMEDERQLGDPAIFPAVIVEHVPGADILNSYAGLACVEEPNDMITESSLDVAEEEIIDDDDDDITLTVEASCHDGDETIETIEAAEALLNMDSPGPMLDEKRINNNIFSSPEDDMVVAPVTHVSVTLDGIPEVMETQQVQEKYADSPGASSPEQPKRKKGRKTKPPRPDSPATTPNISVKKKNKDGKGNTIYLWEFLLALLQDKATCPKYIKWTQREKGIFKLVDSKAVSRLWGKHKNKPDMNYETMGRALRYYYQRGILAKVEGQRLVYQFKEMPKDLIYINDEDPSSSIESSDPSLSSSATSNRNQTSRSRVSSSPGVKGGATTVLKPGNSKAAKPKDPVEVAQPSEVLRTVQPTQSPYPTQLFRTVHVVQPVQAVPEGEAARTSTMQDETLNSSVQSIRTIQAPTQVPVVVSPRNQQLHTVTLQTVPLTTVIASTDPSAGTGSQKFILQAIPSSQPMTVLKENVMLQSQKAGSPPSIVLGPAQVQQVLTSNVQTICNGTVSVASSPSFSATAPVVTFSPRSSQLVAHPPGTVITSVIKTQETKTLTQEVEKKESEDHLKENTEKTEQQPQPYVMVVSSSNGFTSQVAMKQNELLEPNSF
CRX, sequence (O43186 whole entry): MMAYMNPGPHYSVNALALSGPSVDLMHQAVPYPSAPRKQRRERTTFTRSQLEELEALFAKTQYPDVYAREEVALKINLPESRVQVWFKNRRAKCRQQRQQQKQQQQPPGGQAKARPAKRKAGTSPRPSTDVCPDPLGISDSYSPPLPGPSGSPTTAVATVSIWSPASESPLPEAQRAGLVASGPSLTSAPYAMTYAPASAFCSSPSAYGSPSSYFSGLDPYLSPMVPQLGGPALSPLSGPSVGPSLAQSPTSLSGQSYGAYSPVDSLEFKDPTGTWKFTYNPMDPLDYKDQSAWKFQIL
SPIB, sequence (Q01892 whole entry): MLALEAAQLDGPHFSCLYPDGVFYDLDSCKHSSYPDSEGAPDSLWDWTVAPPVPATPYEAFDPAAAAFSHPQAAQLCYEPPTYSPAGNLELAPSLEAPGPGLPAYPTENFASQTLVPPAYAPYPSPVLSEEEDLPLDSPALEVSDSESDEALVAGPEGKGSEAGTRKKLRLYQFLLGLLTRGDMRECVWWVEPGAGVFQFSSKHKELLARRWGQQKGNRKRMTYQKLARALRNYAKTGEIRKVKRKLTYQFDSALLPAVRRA
ETV5, sequence (P41161 whole entry): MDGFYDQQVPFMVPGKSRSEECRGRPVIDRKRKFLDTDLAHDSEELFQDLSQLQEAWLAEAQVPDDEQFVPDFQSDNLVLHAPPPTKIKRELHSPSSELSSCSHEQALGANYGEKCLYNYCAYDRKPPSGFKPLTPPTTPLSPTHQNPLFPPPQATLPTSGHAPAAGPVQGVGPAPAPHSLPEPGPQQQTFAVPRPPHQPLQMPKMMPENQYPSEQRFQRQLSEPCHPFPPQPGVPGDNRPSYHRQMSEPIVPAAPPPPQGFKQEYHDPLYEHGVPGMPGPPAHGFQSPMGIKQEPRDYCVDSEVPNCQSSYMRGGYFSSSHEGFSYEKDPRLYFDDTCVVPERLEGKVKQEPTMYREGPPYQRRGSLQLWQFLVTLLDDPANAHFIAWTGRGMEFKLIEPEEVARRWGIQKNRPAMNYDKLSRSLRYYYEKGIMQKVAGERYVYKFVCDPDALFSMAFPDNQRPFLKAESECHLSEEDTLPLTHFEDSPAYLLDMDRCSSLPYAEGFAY
ELF4, sequence (Q99607 whole entry): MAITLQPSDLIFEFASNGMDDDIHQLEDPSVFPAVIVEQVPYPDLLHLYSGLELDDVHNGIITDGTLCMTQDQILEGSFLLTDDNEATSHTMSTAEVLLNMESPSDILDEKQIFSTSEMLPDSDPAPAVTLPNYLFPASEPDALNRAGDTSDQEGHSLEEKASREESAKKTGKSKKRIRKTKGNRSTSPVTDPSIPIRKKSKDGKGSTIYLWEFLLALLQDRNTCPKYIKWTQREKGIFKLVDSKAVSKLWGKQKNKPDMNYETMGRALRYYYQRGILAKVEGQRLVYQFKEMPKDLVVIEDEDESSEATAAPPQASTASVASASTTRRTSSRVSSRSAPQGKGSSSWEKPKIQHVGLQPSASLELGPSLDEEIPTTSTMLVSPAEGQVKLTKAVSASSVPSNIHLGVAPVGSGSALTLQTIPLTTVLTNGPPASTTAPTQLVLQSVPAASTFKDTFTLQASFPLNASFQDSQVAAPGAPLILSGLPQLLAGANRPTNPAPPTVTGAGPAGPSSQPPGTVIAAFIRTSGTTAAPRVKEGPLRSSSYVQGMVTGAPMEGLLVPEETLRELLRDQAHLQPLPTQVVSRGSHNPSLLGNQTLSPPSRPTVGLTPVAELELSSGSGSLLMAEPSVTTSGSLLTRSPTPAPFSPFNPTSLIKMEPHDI

Consider GAAGCT, for which the binding signal with FLI1 is 1.62 fold enrichment (6-mer frequency, TF over GST control); with ELK1, 1.7 fold enrichment (6-mer frequency, TF over GST control); with GABPA, 1.52 fold enrichment (6-mer frequency, TF over GST control); with ERG, 1.64 fold enrichment (6-mer frequency, TF over GST control); with ELF1 it was 1.44 fold enrichment (6-mer frequency, TF over GST control); with EHF, 1.69 fold enrichment (6-mer frequency, TF over GST control). For the same sequence, the binding signal was 1.63 fold enrichment (6-mer frequency, TF over GST control) with SPI1; 1.64 fold enrichment (6-mer frequency, TF over GST control) with SPIB; 1.66 fold enrichment (6-mer frequency, TF over GST control) with ELK3; 1.48 fold enrichment (6-mer frequency, TF over GST control) with FEV; 1.62 fold enrichment (6-mer frequency, TF over GST control) in the assay with ETV5; 1.74 fold enrichment (6-mer frequency, TF over GST control) with HSF1. Besides, the binding signal in the assay with SPIC is 1.44 fold enrichment (6-mer frequency, TF over GST control); with ELF4, 1.49 fold enrichment (6-mer frequency, TF over GST control); with ELK4 it was 1.69 fold enrichment (6-mer frequency, TF over GST control); with ETV2 it was 1.56 fold enrichment (6-mer frequency, TF over GST control); with ELF3, 1.47 fold enrichment (6-mer frequency, TF over GST control); in the assay with CRX, 1.47 fold enrichment (6-mer frequency, TF over GST control). Also, the binding signal with ETV1 was 1.57 fold enrichment (6-mer frequency, TF over GST control).
